# Experimental data reported in the antibiotic and cytotoxicity screens of Wong et al. (2023).
# Among all 39,000 compounds or so, about 3,300 (8.5%) were called active. The full list was thinned out, with actives kept by preference.
# Tested on: HepG2
# Assay: cytotoxicity call (relative viability < 0.9)
# Details: 10 µM
row,Compound,cytotoxicity call
1,C[C@@H]1CN([C@@H](C)CO)S(=O)(=O)c2ccc(C#Cc3ccccc3)cc2O[C@@H]1CN(C)S(=O)(=O)c1ccccc1F,inactive
2,C[C@H]1CN([C@@H](C)CO)C(=O)c2cccc(NC(=O)c3ccncc3)c2O[C@H]1CN(C)S(=O)(=O)c1ccccc1,inactive
3,COc1ccc(NC(=O)Nc2ccc3c(c2)CC(=O)N([C@H](C)CO)C[C@H](C)[C@@H](CN(C)Cc2ccc(C(=O)Nc4ccccc4N)cc2)O3)cc1,inactive
4,C[C@@H]1CN([C@@H](C)CO)C(=O)c2cc(NC(=O)Nc3ccccc3)ccc2O[C@@H](C)CCCCO[C@H]1CN(C)C(=O)CCC(F)(F)F,inactive
5,CO[C@H]1CN(C)C(=O)c2cc(NC(C)=O)ccc2OC[C@H](C)N(S(=O)(=O)c2cn(C)cn2)C[C@H]1C,inactive
6,C[C@@H]1CCCCO[C@@H](CN(C)Cc2ccccc2)[C@@H](C)CN([C@H](C)CO)C(=O)c2cc(NC(=O)CCCCCC(=O)Nc3ccccc3N)ccc2O1,inactive
7,C[C@H]1CN([C@@H](C)CO)C(=O)c2cc(NC(=O)Nc3ccc(F)cc3)ccc2O[C@@H]1CN(C)Cc1ccc(Cl)c(Cl)c1,inactive
8,C[C@@H]1CN([C@@H](C)CO)C(=O)c2cccc(NC(=O)Nc3ccc(F)cc3)c2O[C@@H]1CN(C)Cc1ccc(C(=O)Nc2ccccc2N)cc1,active
9,COc1ccc(S(=O)(=O)N(C)C[C@@H]2OCCCC[C@H](C)Oc3ccc(NC(=O)C4CCCCC4)cc3C(=O)N([C@H](C)CO)C[C@H]2C)cc1,inactive
10,C[C@@H]1CN([C@@H](C)CO)C(=O)CCCn2cc(nn2)CO[C@H]1CN(C)S(=O)(=O)c1cccc(C#N)c1,inactive
11,CCCN(C)C[C@H]1OCCCC[C@@H](C)Oc2ccc(NC(=O)Nc3ccc(F)cc3)cc2C(=O)N([C@H](C)CO)C[C@@H]1C,inactive
12,COc1ccc(NC(=O)Nc2ccc3c(c2)CC(=O)N([C@@H](C)CO)C[C@H](C)[C@@H](CN(C)CC2CCCCC2)O3)cc1,inactive
13,Cc1n[nH]c(=O)[nH]c1=O,inactive
14,C[C@@H]1CN([C@H](C)CO)C(=O)Cc2cc(NC(=O)CCCCCC(=O)Nc3ccccc3N)ccc2O[C@H]1CN(C)Cc1ccc(Oc2ccccc2)cc1,inactive
15,CC/1=C(CCC(=O)O)/C/2=C/c3[nH]c(c(c3CCC(=O)O)C)/C=C/3\N=C(/C=C/4\N=C(\C=C1/N2)C(=C4C)C=C)C(=C3C)C=C,active
16,Cc1ccc(S(=O)(=O)N(C)C[C@H]2OCCCC[C@@H](C)Oc3ccc(NC(=O)Nc4ccc5c(c4)OCO5)cc3C(=O)N([C@@H](C)CO)C[C@H]2C)cc1,inactive
17,C[C@@H]1CCCCO[C@@H](CN(C)C)[C@H](C)CN([C@@H](C)CO)C(=O)c2cc(NC(=O)Nc3cccc4ccccc34)ccc2O1,inactive
18,C[C@@H]1CCCCO[C@@H](CN(C)C(=O)Cc2ccccc2)[C@@H](C)CN([C@@H](C)CO)C(=O)c2cc(NC(=O)Nc3ccc4c(c3)OCO4)ccc2O1,inactive
19,COc1ccc2cc1Oc1ccc(cc1)CC1c3cc(c(OC)cc3CCN1C)Oc1c(OC)c(OC)cc3c1C(C2)N(C)CC3 (stereo not drawn),inactive
20,O=C(C[C@H]1C[C@@H]2c3cc(NC(=O)Nc4ccc(C(F)(F)F)cc4)ccc3O[C@@H]2[C@H](CO)O1)NCc1cc(F)ccc1F,inactive
21,COc1cccc(S(=O)(=O)N(C)C[C@H]2OCc3cnnn3CCCC(=O)N([C@H](C)CO)C[C@@H]2C)c1,inactive

row,Compound,cytotoxicity call
1,O=C(C[C@@H]1CC=CC[C@H](NC(=O)OCC2c3ccccc3-c3ccccc32)C(=O)O[C@H](c2ccccc2)CNC1=O)N[C@H](CO)Cc1ccccc1,inactive
2,C[C@@H]1CN([C@@H](C)CO)C(=O)c2cc(NC(=O)Cn3cnnn3)ccc2O[C@@H]1CN(C)S(=O)(=O)c1ccc(F)cc1,inactive
3,Cc1ccc(S(=O)(=O)Nc2ccc3c(c2)C(=O)N([C@@H](C)CO)C[C@H](C)[C@H](CN(C)C(=O)NC2CCCCC2)OCCCC[C@@H](C)O3)cc1,inactive
4,COc1ccc(NC(=O)N(C)C[C@@H]2Oc3ccc(NC(=O)CCCCCC(=O)Nc4ccccc4N)cc3CC(=O)N([C@@H](C)CO)C[C@H]2C)cc1,inactive
5,C[C@@H]1CCCCO[C@@H](CN(C)C(=O)Nc2ccc(C(F)(F)F)cc2)[C@H](C)CN([C@@H](C)CO)C(=O)c2cc(NC(=O)Cc3ccccc3)ccc2O1,inactive
6,C[C@H](CO)N1C[C@H](C)[C@H](CN(C)C(=O)Nc2ccc(F)cc2)OCCCC[C@H](C)Oc2ccc(NC(=O)C3CCC3)cc2C1=O,inactive
7,COCCc1nc2c(c(=O)n(C)c(=O)n2C)n1C,inactive
8,CC1(C)C(=O)C=CC2(C)C1C=CC1(C)C2CCC2(C)C(c3ccoc3)OC(=O)C3OC312 (stereo not drawn),active
9,C[C@H](CO)N1C[C@H](C)[C@H](CN(C)C(=O)Nc2cccc(Cl)c2Cl)OCc2ccccc2-c2c(n(C)c3ccccc23)C1=O,inactive
10,Cc1noc(C)c1S(=O)(=O)Nc1ccc2c(c1)CC(=O)N([C@H](C)CO)C[C@H](C)[C@@H](CN(C)S(=O)(=O)c1ccc(Cl)cc1)O2,inactive
11,Cc1noc(C)c1S(=O)(=O)N(C)C[C@H]1Oc2ccc(NS(=O)(=O)c3ccc(F)cc3)cc2CC(=O)N([C@@H](C)CO)C[C@H]1C,inactive
12,Cc1nc(N)c(C(=O)O)nc1C,inactive
13,C[C@H](CO)N1C[C@H](C)[C@@H](CN(C)S(=O)(=O)c2ccccc2C#N)OCc2cnnn2CCCC1=O,inactive
14,C/C=C/c1ccc2c(c1)O[C@H](CN(C)S(=O)(=O)c1ccccc1OC)[C@@H](C)CN([C@H](C)CO)S2(=O)=O,inactive
15,C[C@@H]1CN([C@H](C)CO)C(=O)Cc2cc(NC(=O)Nc3ccc(C(F)(F)F)cc3)ccc2O[C@@H]1CN(C)Cc1ccc(-c2ccccc2)cc1,active
16,COc1ccccc1CN1C(=O)c2ccccc2[C@@]2(Cc3ccccc3N(Cc3ccccc3)C2=O)[C@@H]1c1ccc(CO)cc1,inactive
17,C[C@@H]1CN([C@@H](C)CO)C(=O)c2cccc(NC(=O)Nc3ccc(C(F)(F)F)cc3)c2O[C@H]1CN(C)S(=O)(=O)c1ccc(Cl)cc1,inactive
18,COc1cc(C2c3cc4c(cc3C(OC3OC5COC(C)OC5C(O)C3O)C3COC(=O)C23)OCO4)cc(OC)c1O (stereo not drawn),inactive
19,COc1ccc(NC(=O)Nc2ccc3c(c2)C(=O)N([C@@H](C)CO)C[C@@H](C)[C@H](CN(C)Cc2ccc(Cl)c(Cl)c2)O3)cc1,inactive
20,O=C(C[C@H]1CC[C@@H]2[C@H](COC[C@H](O)CN2S(=O)(=O)c2ccccc2Cl)O1)NCc1ccccc1Cl,inactive
21,Cn1c(=O)c2c(nc(SCSc3nc4c(c(=O)n(C)c(=O)n4C)n3C)n2C)n(C)c1=O,inactive

row,Compound,cytotoxicity call
1,C[C@@H]1CCCCO[C@@H](CN(C)C(=O)Nc2cccc3ccccc23)[C@H](C)CN([C@@H](C)CO)C(=O)c2cc(NC(=O)NC3CCCCC3)ccc2O1,inactive
2,C[C@@H]1CN([C@H](C)CO)C(=O)Cc2cc(N(C)C)ccc2O[C@@H]1CN(C)S(=O)(=O)c1cn(C)cn1,inactive
3,COCC(=O)N1CC[C@]2(CC1)CN([C@H](CO)c1c2c2ccc(cc2n1C)OC)C(=O)CN1CCOCC1,inactive
4,COc1ccc(S(=O)(=O)Nc2ccc3c(c2)CC(=O)N([C@H](C)CO)C[C@@H](C)[C@H](CN(C)Cc2ccc(-c4ccccc4)cc2)O3)cc1,active
5,COc1cc(/C=C/C(=O)O[C@H]2CC[C@]34C[C@]35CC[C@]3(C)[C@@H]([C@@H](C)CCC=C(C)C)CC[C@@]3(C)[C@@H]5CC[C@@H]4C2(C)C)ccc1O,inactive
6,Cc1ccc2nc(SCc3ccc4ccccc4c3)[nH]c2c1,active
7,C[C@@H]1CN([C@H](C)CO)C(=O)c2cc(NC(=O)Nc3ccccc3)ccc2O[C@@H](C)CCCCO[C@@H]1CN(C)Cc1ccccc1,active
8,O=C(C[C@H]1C=C[C@H](NC(=O)C2CC2)[C@H](CO)O1)NCCCN1CCOCC1,inactive
9,CO[C@H]1CN(C)C(=O)c2ccc(NC(=O)c3ccc(F)cc3)cc2OC[C@H](C)N(C(=O)CN(C)C)C[C@@H]1C,inactive
10,C[C@@H]1CCCCO[C@@H](CN(C)Cc2ccccc2)[C@H](C)CN([C@@H](C)CO)C(=O)c2cc(NC(=O)Nc3ccc(F)cc3)ccc2O1,inactive
11,C[C@@H](Oc1cc(-n2cnc3ccc(CN4CCN(C)CC4)cc32)sc1C(N)=O)c1ccccc1C(F)(F)F,active
12,COc1ccc(C(=O)Nc2ccc(CN3C(=O)[C@@]4(O[C@@H](CC(=O)N5Cc6ccccc6C[C@H]5CO)[C@H]([Si](C)(C)c5ccc(OC)cc5)[C@H]4C)c4ccccc43)cc2)cc1,inactive
13,O=C1CN(S(=O)(=O)Cc2ccccc2)C[C@@H]2[C@@H](c3ccc(C#Cc4cccc(F)c4)cc3)[C@@H](CO)N12,active
14,COc1ccc(/C=C/C(=O)C=C(O)/C=C/c2ccc(OC)c(OC)c2)cc1OC,inactive
15,CO[C@H]1CN(C)C(=O)c2ccc(NC(=O)C3CC3)cc2OC[C@H](C)N(C(=O)Cc2ccccn2)C[C@@H]1C,inactive
16,C[C@@H]1CN([C@@H](C)CO)C(=O)c2cc(NC(=O)NC3CCCCC3)ccc2O[C@H]1CN(C)Cc1ccc(Cl)c(Cl)c1,inactive
17,COc1cccc(NC(=O)N(C)C[C@@H]2Oc3cc(C#CC4(O)CCCC4)ccc3S(=O)(=O)N([C@H](C)CO)C[C@@H]2C)c1,inactive
18,C[C@H](CO)N1C[C@H](C)[C@@H](CN(C)S(=O)(=O)c2ccc(F)cc2)Oc2ncc(-c3ccncc3)cc2C1=O,inactive
19,C[C@@H]1CN([C@H](C)CO)C(=O)c2cc(NC(=O)NC3CCCCC3)ccc2O[C@@H](C)CCCCO[C@@H]1CN(C)Cc1ccccc1,inactive
20,C[C@H](CO)N1C[C@H](C)[C@@H](CN(C)S(=O)(=O)c2ccccc2)OCCCC[C@H](C)Oc2ccc(NC(=O)Nc3ccc(F)cc3)cc2C1=O,inactive
21,COc1cccc2c1C(=O)c1c(O)c3c(c(O)c1C2=O)C[C@@](O)(C(=O)CO)C[C@@H]3O[C@H]1C[C@H](N)[C@@H](O)[C@H](C)O1,active
